Many of the other results were omitted from the sample, so hits are more common in it than they were.
CHX counter: Cycloheximide Counterscreen for Small Molecule Inhibitors of Shiga Toxin | cell reporter, cycloheximide protein synthesis inhibition counterscreen | max response, % | AID 2314, 2010 | hit rate 12% among 300,000; in the data active = max response mostly above about 13%, no sharp cut-off; inactive = mostly below about 14%; note: read at 38.3 µM for the half of the compounds with a filed dose; 0% is about no effect
AMA1 RON2 block: qHTS for Inhibitors of AMA1-RON; Towards Development of Antimalarial Drug Lead: Primary Screen; Potency, µM (top dose mostly 58.2 µM), for inactives: at the top dose activity change, negative = inhibition, actives largely listed as inhibitors; AID 720542, 2013; hit rate 0.2% among 360,000; AlphaScreen AMA1-biotinylated RON2 peptide binding; active = well fitted inhibition curve with a large enough effect; inconclusive = small, poorly fitted or top-dose-only effect; inactive = no such curve, though single readings can be large or run the other way;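 note: potency is the fitted concentration of half-maximal effect; 0% = vehicle wells and -100% = peptide control; nearly all actives have a fitted effect of over 45% in size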
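AMA1 (3D7) with his tag at 25 nM final met compounds first, then biotinylated RON2 peptide at 25 nM; detection used donor plus acceptor beads, 10 µg/mL apiece, read by AlphaScreen after 30 min at room temperature.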
MARV entry inh: qHTS for inhibitors of binding or entry into cells for Marburg Virus | hit rate 1.8% among 300,000 | Marburg virus pseudotyped entry inhibition, cell reporter | Potency, µM (top dose mostly 37.8 µM), without a hit: at the highest dose activity change, negative = inhibition, most hits filed as inhibitors | AID 540276, 2011; calls by dose curve; tested in HEK293 cells; note: potency is the fitted concentration of half-maximal effect; % is set by controls: 0 for no effect and ±100 for the full control effect
Shiga toxin inh: A qHTS for Small Molecule Inhibitors of Shiga Toxin; inhibition, % at 38.7 µM; hit rate 9.2% among 290,000; Vero cells, Shiga toxin protein synthesis inhibition reporter; in the data active = inhibition mostly above about 28%, no sharp cut-off; inactive = mostly below about 43%; note: 0% is about no effect
Lassa entry inh: qHTS for Inhibitors of binding or entry into cells for Lassa Virus; Lassa virus pseudotype entry inhibition, cell reporter; Potency, µM (titrated, usually from 37.9 µM), for inactives: at the highest dose activity change, negative = inhibition, most hits filed as inhibitors; hit rate 1.2% among 300,000; AID 540256, 2011; calls by dose curve; tested in HEK293 cells; note: potency is the fitted concentration of half-maximal effect; % is set by controls: 0 for no effect and ±100 for the full control effect; nearly all actives have a fitted effect of over 50% in size
An asterisk follows results filed as active; [ ] = dose if it differs, or a comment.

Results for N#C/C(=C\c1ccccc1[N+](=O)[O-])C(=O)NCc1ccccc1 ?
CHX counter: -0.9; AMA1 RON2 block: 10.4%; MARV entry inh: 5.6%[46.1 µM]; Shiga toxin inh: -3.9; Lassa entry inh: -0.7%[46.1 µM]

What do the screens show for `Cc1cc(C(=O)OCC(=O)c2ccccc2)c2ccccc2n1`?
CHX counter: -5.3; AMA1 RON2 block: 0.9%; MARV entry inh: 12.5%[46.1 µM]; Shiga toxin inh: 0.6; Lassa entry inh: 9.9%

How did Cc1cc(C(=O)COC(=O)c2ccc3c(c2)OCO3)c(C)n1CC1CCCO1 (stereo unspecified) do in these assays?
CHX counter: 40.4*; AMA1 RON2 block: 2.2%; MARV entry inh: inconclusive; Shiga toxin inh: 147.3*; Lassa entry inh: 3.2%

How did CCC(=O)N1CCCc2cc(S(=O)(=O)CCC(=O)Nc3ccccc3C)ccc21 do in these assays?
CHX counter: -0.7; AMA1 RON2 block: -4.4%; MARV entry inh: -4.8%[46.1 µM]; Shiga toxin inh: 2.7; Lassa entry inh: 4.1%[46.1 µM]

How did Nc1ccc(C(=O)N/N=C/c2cn(Cc3ccc(F)cc3)c3ccccc23)cc1 do in these assays?
CHX counter: 33.1*; AMA1 RON2 block: 21.3%; MARV entry inh: -19.6%[46.1 µM]; Shiga toxin inh: 107.2*; Lassa entry inh: -22.5%[46.1 µM]

Results for Nc1nc(Cl)cc(NCCc2ccccc2)n1 ?
CHX counter: 14.6*; Shiga toxin inh: 13.3

What do the screens show for `CCOc1ccc(C2C(C(=O)Nc3ccccc3C)=C(C)Nc3nnnn32)cc1` (stereo unspecified)?
MARV entry inh: 4.7%[46.1 µM]; Lassa entry inh: -20.8%[46.1 µM]

How did CC(C)(C)Nc1nc(N2CCCC2)nc(N2CCCC2)n1 do in these assays?
CHX counter: -1.7; AMA1 RON2 block: -1.1%; MARV entry inh: inconclusive; Shiga toxin inh: 14.7; Lassa entry inh: inconclusive

What do the screens show for `O=C1C(O)=C(O)C(=O)c2ccccc21`?
AMA1 RON2 block: -28.8%

What do the screens show for `Cc1ccc(OC(=O)CSc2nnc(CNC(=O)c3ccccc3)o2)cc1`?
MARV entry inh: -3.4%[46.1 µM]; Lassa entry inh: -0.4%[46.1 µM]

What do the screens show for `O=C1CCC(C(=O)N2CCc3ccccc3C2)CN1CCCN1CCOCC1` (stereo unspecified)?
CHX counter: -1.1; AMA1 RON2 block: -10.0%; MARV entry inh: 9.0%; Shiga toxin inh: -4.4; Lassa entry inh: 2.3%

Results for COc1ccc2c(=O)c3c(=O)n(Cc4ccco4)c(-c4ccc(C)cc4)nc3oc2c1 ?
CHX counter: -0.7; AMA1 RON2 block: -18.9%; MARV entry inh: 10.7%; Shiga toxin inh: 31.8; Lassa entry inh: -5.7%

How did COc1cc(CNC(C)(C)CO)cc(Br)c1OCc1ccc(Cl)cc1 do in these assays?
CHX counter: -2.8; AMA1 RON2 block: 3.3%; MARV entry inh: inconclusive; Shiga toxin inh: 7.5; Lassa entry inh: inconclusive

How did COC(=O)c1ccccc1Oc1ccc(NC(=O)c2ccco2)cc1 do in these assays?
CHX counter: 11.0; AMA1 RON2 block: 15.1%; Shiga toxin inh: 38.9

How did COC(=O)c1ccc(NC(=O)c2ccccc2C(=O)Nc2ccc(C(=O)OC)cc2)cc1 do in these assays?
AMA1 RON2 block: -0.2%; MARV entry inh: inconclusive; Lassa entry inh: -9.6%[46.1 µM]

How did NC(=O)[C@@H]1CCCN1Cc1nc(-c2ccc(C(F)(F)F)cc2)no1 do in these assays?
CHX counter: 16.1*; AMA1 RON2 block: 2.1%; Shiga toxin inh: 11.5

What do the screens show for `COc1ccc(-c2csc3ncnc(Nc4cccc(OC)c4)c23)cc1`?
Lassa entry inh: -18.4%[46.1 µM]

How did Cn1c(SCc2nc(-c3ccc(Cl)cc3)no2)nnc1-c1cccs1 do in these assays?
CHX counter: 10.0; AMA1 RON2 block: 12.4%; MARV entry inh: 14.2%; Shiga toxin inh: 22.2; Lassa entry inh: 10.2%

What do the screens show for `CCC(C(=O)NC1CCCCC1)n1c(SCc2cccc(F)c2)nc2ccncc21` (stereo unspecified)?
CHX counter: 9.9; AMA1 RON2 block: 7.1%; MARV entry inh: inconclusive; Shiga toxin inh: -6.3; Lassa entry inh: inconclusive

What do the screens show for `O=C(O)c1ccc(N/N=C/c2cn(Cc3ccccc3F)c3ccccc23)cc1`?
CHX counter: 67.2*; AMA1 RON2 block: -16.5%; Shiga toxin inh: 31.6

How did Cn1cnnc1SCC(=O)Nc1ccc(OCc2ccccc2)cc1 do in these assays?
CHX counter: 47.6*; AMA1 RON2 block: -7.0%; MARV entry inh: 14.5%[46.1 µM]; Shiga toxin inh: 89.9*; Lassa entry inh: 7.5%

Results for CC(C)COc1cccc(-c2cc(C(=O)N/N=C/c3ccncc3)c3ccccc3n2)c1 ?
CHX counter: 15.6; AMA1 RON2 block: -0.5%; MARV entry inh: 2.82µM*; Shiga toxin inh: -5.4; Lassa entry inh: inconclusive

What do the screens show for `O=C(O)CCn1c(=S)oc2ccccc21`?
CHX counter: -3.7; AMA1 RON2 block: 8.9%; MARV entry inh: 14.5%; Shiga toxin inh: -3.8; Lassa entry inh: 19.8%

How did Cn1c(C(=O)NCc2ccccc2Cl)cc2sc(Cl)cc21 do in these assays?
MARV entry inh: 3.16µM*

Results for Cc1ccc(N(C(=O)Cn2nnc(-c3ccccc3)n2)C(C(=O)NC2CCCCC2)c2ccccn2)cc1C (stereo unspecified) ?
CHX counter: -1.4; AMA1 RON2 block: -0.2%; MARV entry inh: -0.1%; Shiga toxin inh: -9.8; Lassa entry inh: -1.2%

What do the screens show for `COc1ccc(OCCN(C)Cc2c(O)ccc3ccccc23)cc1`?
CHX counter: 17.6*; AMA1 RON2 block: 6.2%; MARV entry inh: -6.5%[46.1 µM]; Shiga toxin inh: 36.8; Lassa entry inh: 15.8%[46.1 µM]

Results for Cc1cccc(NC(=O)[C@H](NC(=O)[C@@H]2Cc3ccccc3CN2)c2ccccc2)c1 ?
CHX counter: 26.3*; AMA1 RON2 block: 30.9%; Shiga toxin inh: 16.7

What do the screens show for `COc1ccc(CCc2nnc(CCC(=O)N(C)Cc3ccnc4ccccc34)o2)cc1`?
CHX counter: 30.3*; AMA1 RON2 block: 19.1%; MARV entry inh: inconclusive; Shiga toxin inh: 23.1*; Lassa entry inh: 12.6µM*

What do the screens show for `O=C(NCc1ccco1)c1cccc2c(-c3ccc(F)c(F)c3)coc12`?
AMA1 RON2 block: -13.0%

What do the screens show for `O=S(=O)(NCc1nc2cccnc2n1Cc1ccccc1Cl)c1ccc(F)c(Cl)c1`?
Lassa entry inh: -16.2%[46.1 µM]

What do the screens show for `COc1ccc(Nc2ccc([N+](=O)[O-])cn2)cc1`?
CHX counter: 36.7*; AMA1 RON2 block: -0.2%; MARV entry inh: 7.4%; Shiga toxin inh: 37.8*; Lassa entry inh: 12.5%

How did COc1ccc2c(c1)[C@@]13CCCC[C@H]1[C@@H](C2)NCC3 do in these assays?
MARV entry inh: 18.3µM*; Lassa entry inh: inconclusive

What do the screens show for `COc1cccc(NC(=O)c2oc3ccccc3c2NC(C)=O)c1`?
CHX counter: 36.8*; AMA1 RON2 block: 4.8%; MARV entry inh: inconclusive; Shiga toxin inh: 47.1*; Lassa entry inh: 6.1%

How did COc1cc(C(=O)Nc2nc3ccc(C)cc3s2)ccc1OCc1c(C)noc1C do in these assays?
CHX counter: 61.5*; AMA1 RON2 block: -8.2%; MARV entry inh: -3.2%; Shiga toxin inh: 76.1*; Lassa entry inh: -6.1%

How did CCOC(=O)c1cccc(C2=CC(=O)C[C@H](c3ccc(OC)cc3)C2)c1 do in these assays?
AMA1 RON2 block: -26.5%

Assay outcomes deposited in PubChem BioAssay by National Center for Advancing Translational Sciences (NCATS).
